Rows were chosen to be rich in hits. Some 1.9% of all compounds tested hit in one or more screens of this group.
S1P4 antagonist: S1P4 receptor antagonists, primary screen, cell-based. Sphingosine 1-phosphate receptor 4 (Homo sapiens), O95977. S1P4-expressing cells, antagonist mode, reporter read-out. inhibition, % at 4.98 µM. 220,000 tested, 0.26% active; in the data active means inhibition above about 29%;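 further: 0% = wells stimulated with agonist and 100% = vehicle wells without agonist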
S1P4 agonist: S1P4 receptor agonists, primary screen, cell-based | activation, % at 4.98 µM | S1P4-expressing cell line, agonist reporter assay | 220,000 tested, 0.35% active; in the data active means activation above about 11%;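 further: 0% = DMSO vehicle and 100% = reference agonist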
S1P3 antagonist: S1P3 receptor antagonists, primary screen, cell-based; 170,000 tested, 0.27% active; inhibition, % at 4.98 µM; CHO S1P3 NFAT-BLA reporter, FRET fluorescence, antagonist mode; AID 485, 2006;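 active means inhibition above the plate cutoff, the mean inhibition of test wells on that plate plus 3 SD, cut at about 28% in these data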;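 further: cells challenged with S1P at its EC80 of 0.8 µM; blue over green emission ratio from cleaved BLA substrate after 4 h stimulation; 0% = S1P-stimulated wells and 100% = unstimulated DMSO-only wells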
EP2 modulator: EP2 receptor modulators, cAMP readout, primary screen, cell-based, HTRF cAMP, PGE2 stimulation; AID 940, 2007; 260,000 tested, 0.83% active; EP2-expressing cells, cAMP HTRF FRET, PGE2 co-stimulation; Prostaglandin E2 receptor EP2 subtype (Homo sapiens), P43116; induction, % at 25 µM;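 active means compounds whose cAMP rise, as percent of the full-agonist control response, exceeds 60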;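 further: rat C6 glioma line stably carrying human EP2 under a CMV promoter; the protocol text gives 20 µM as final concentration; 100% = response of wells given 1 µM PGE2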
Pf gamet viab: late stage P. falciparum gametocyte viability inhibitors, primary screen, ATP luminescence, HTS; 150,000 tested, 0.065% active; P. falciparum stage V gametocytes, 24 h; inhibition, % at 10.9 µM;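 active means inhibition above the mean plus 3 SD of compounds within the control limits, set per campaign, cut at about 38% in these data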;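 further: 0% = DMSO wells and 100% = medium only without gametocytes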
EP2 antag: human EP2 receptor antagonists, primary screen, TR-FRET cAMP, C6 glioma cells | 260,000 tested, 0.52% active | Prostaglandin E2 receptor EP2 subtype (Homo sapiens), P43116 | inhibition, % at 25 µM | C6 glioma cells expressing human EP2; cells stimulated with saturating PGE2;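 active means percent inhibition above 40 after rounding to a whole number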;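 further: rat C6 glioma host cells with rolipram phosphodiesterase inhibitor present; the protocol text gives 20 µM as final concentration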
S1P4 ag conf: S1P4 receptor agonists, retest, confirmation, cell-based, high throughput | shares compounds with S1P4 agonist | S1P4 agonist cell-based reporter assay | activation, % at 4.98 µM | 740 tested, 7% active; in the data active means activation above about 12%;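 further: 0% = vehicle and 100% = full reference agonist response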
S1P1 ag: S1P1 receptor agonists, human, counter-screen for S1P4 agonist project, cell-based; shares compounds with S1P4 agonist; S1P1 agonist cell-based assay, activation; activation, % at 4.98 µM; 740 tested, 4% active; AID 1563, 2009; in the data active means activation above about 21%;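 further: 0% = vehicle wells and 100% = reference agonist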
Target sequence (P21453 whole entry, looked up): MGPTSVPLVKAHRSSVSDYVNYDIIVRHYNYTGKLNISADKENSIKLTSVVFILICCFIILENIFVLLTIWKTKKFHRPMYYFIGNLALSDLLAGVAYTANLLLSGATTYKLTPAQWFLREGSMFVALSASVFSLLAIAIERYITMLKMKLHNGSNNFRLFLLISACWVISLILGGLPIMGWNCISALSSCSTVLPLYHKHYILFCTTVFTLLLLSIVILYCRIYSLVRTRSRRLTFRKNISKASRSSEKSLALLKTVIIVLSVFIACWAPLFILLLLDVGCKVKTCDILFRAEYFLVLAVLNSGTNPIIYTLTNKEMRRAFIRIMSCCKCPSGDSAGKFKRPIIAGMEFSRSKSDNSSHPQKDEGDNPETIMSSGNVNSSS
An asterisk follows results filed as active; nt = not tested or not shown.

SMILES	S1P4 antagonist	S1P4 agonist	S1P3 antagonist	EP2 modulator	Pf gamet viab	EP2 antag	S1P4 ag conf	S1P1 ag
COCCCNC(=O)c1c(NC(=O)c2cccc(C)c2)sc2c1CCCC2	nt	nt	nt	53	nt	10	nt	nt
O=S(=O)(c1cccs1)N1CN(Cc2ccccc2)c2nc3ccccc3nc21	-13	0	nt	30	nt	14	nt	nt
CCC(CN1CCCCC1)NC(=O)Cc1csc(-c2cccc(F)c2)n1 (stereo not drawn)	nt	nt	nt	-44	nt	9	nt	nt
O=c1c2ccccc2c(-c2ccccc2)nn1-c1ccccc1	-16	-1	-3	19	14	2	nt	nt
Cc1nccc2[nH]c(=O)c(C(=O)NC(C)CCc3ccccc3)cc12 (stereo not drawn)	-7	24*	0	-44	nt	6	-3	-4
O=C(O/N=C1\CCS(=O)(=O)c2sccc21)c1c(F)cccc1F	-11	33*	-24	1	14	7	-1	-4
CCOC(=O)c1sc(NC(=O)CSc2nnc(-c3ccco3)n2C)nc1C	nt	nt	nt	8	nt	14	nt	nt
CCc1nn(CC(=O)N2CCCCCC2)c(=O)c2cc3ccsc3n12	nt	nt	nt	-64	nt	nt	nt	nt
CCOC(=O)c1ccc(NC(=O)Cn2c(C)cc(COC)c(C#N)c2=O)cc1	nt	nt	nt	-17	nt	8	nt	nt
CCC(c1nnnn1C1CCCCC1)N(Cc1cc2cc(C)ccc2[nH]c1=O)C1CCCC1 (stereo not drawn)	nt	nt	nt	28	nt	12	nt	nt
O=C1CSC(=O)N1Cc1cc2c(cc1Cl)OCO2	nt	nt	nt	7	nt	12	nt	nt
Cc1ccc(C2(NCc3ccc4c(c3)n(C)c(=O)n4C)CC2)cc1	nt	nt	nt	-41	nt	6	nt	nt
O=C(O)CSc1nnc2c(n1)[nH]c1ccccc12	-20	3	2	12	27	6	nt	nt
O=C(CCN1C(=O)/C(=C/c2ccc3c(c2)OCO3)SC1=S)N(CCO)Cc1ccccc1	nt	nt	nt	-50	nt	10	nt	nt
COCCNC(=S)N(CCO)Cc1cc2cc(C)cc(C)c2[nH]c1=O	nt	nt	nt	-86	nt	11	nt	nt
O=C(COc1ccc2ccccc2c1)NCc1ccc2c(c1)OCO2	nt	nt	nt	-123	nt	20	nt	nt
CC1C2=C(CC(C)(C)CC2=O)NC2=C1C(=O)CC(C)(C)C2	-4	18*	-9	-10	nt	5	7	8
COc1ccccc1N=c1oc2cc(O)ccc2cc1C(=O)Nc1cccc(C)n1	nt	nt	nt	-29	nt	15	nt	nt
O=C(O)c1ccc(Br)cn1	2	27*	-28	10	0	13	-2	2
COc1ccc(C2(NC(=O)CCn3ccnc3C(C)C)CCCCC2)cc1	nt	nt	nt	-18	nt	nt	nt	nt
CC(=O)N(CCCN(C)C)Cc1ccccn1	4	20*	-21	-15	3	10	-2	-7
COC(=O)c1sc2ncccc2c1OCc1cccc(Cl)c1	1	1	nt	51	5	6	nt	nt
O=C(Cc1ncc(C(F)(F)F)cc1Cl)NCCc1ccccn1	6	13*	1	16	-8	8	-1	5
O=C(O)Cn1c(SCCOc2ccccc2)nc2ccccc21	-8	59*	-23	11	-26	11	-1	-1
O=C(CCCC(=O)NCC1CCCO1)NCC1CCCO1 (stereo not drawn)	2	39*	-9	23	nt	7	-2	0
SMILES	S1P4 antagonist	S1P4 agonist	S1P3 antagonist	EP2 modulator	Pf gamet viab	EP2 antag	S1P4 ag conf	S1P1 ag
Cc1csc(NC(=O)CCc2c(C)nc3cc(-c4ccc(Cl)cc4)nn3c2C)n1	2	196*	-21	-51	nt	5	0	1
O=c1c2[nH]c3ccc(F)cc3c2ncn1CC1CCCO1 (stereo not drawn)	5	38*	-7	-26	nt	20	-2	1
CCOc1cc(C2C(C#N)=C(N)OC3=C2C(=O)CC(C)(C)C3)ccc1OC(C)=O (stereo not drawn)	nt	nt	nt	7	nt	10	nt	nt
CCN1C(=O)C(c2ccc(F)cc2)C2(CCN(CC(=O)N3CCCCC3)CC2)C1=O (stereo not drawn)	nt	nt	nt	-25	nt	5	nt	nt
CCOc1cc(/C=C2\N=C(c3ccc(Cl)cc3)OC2=O)ccc1OC(=O)CC	nt	nt	nt	15	nt	15	nt	nt
Cc1ccc(NC(=O)CSc2nnc(CNC(=O)c3cccs3)o2)cc1	-4	0	-10	14	-4	4	nt	nt
CC1=Nc2ccccc2/C1=C/c1c(N)n2c(S(=O)(=O)CC(C)C)nsc2nc1=O	-4	20*	-8	1	nt	6	-2	-2
CCSc1nc2ccccc2n1S(=O)(=O)c1ccccc1	7	1	-11	46	nt	8	nt	nt
Cc1cccc(N=Cc2cc3c(cc2[N+](=O)[O-])OCO3)c1	-2	16*	nt	15	nt	4	-1	15
C=CCn1c2cc(C)oc2c2cnn(CC(=O)NCCOC=C)c(=O)c21	nt	nt	nt	-25	nt	nt	nt	nt
CCC/C=N/Nc1nc2ccccc2s1	5	64*	-11	2	nt	4	-1	-1
Cc1cc2cc(CN(CC3CCCO3)C(c3nnnn3C3CCCCC3)C(C)C)c(=O)[nH]c2cc1C (stereo not drawn)	nt	nt	nt	49	nt	14	nt	nt
O=C(Nc1ccc2oc(-c3ccncc3)nc2c1)c1ccc(F)cc1	-11	20*	1	11	2	9	-2	0
Cc1cc(C)nc(N/N=C/c2ccc(N3CCOCC3)cc2)n1	15	175*	5	-36	15	2	21*	1
Nc1nnc(SCC(=O)OCC(=O)Nc2ccc(Br)cc2)s1	-11	62*	-21	1	9	7	-2	-5
CC1=[N+](CC(=O)c2ccc(Br)cc2)CCn2cccc21	nt	nt	nt	-32	nt	8	nt	nt
C/C(=N\N1CCN(Cc2ccc(Cl)cc2)CC1)c1ccc(F)cc1	-2	75*	2	7	18	6	-2	4
Cn1c(=O)c2[nH]c(CCS)nc2n(C)c1=O	nt	nt	nt	28	nt	13	nt	nt
COc1cc(Br)c(C=C2C(=O)N(C)C(=O)N(C)C2=O)cc1OC	nt	nt	nt	-53	nt	9	nt	nt
COc1cc(C)c(Cl)cc1S(=O)(=O)N1CCCC(C)C1 (stereo not drawn)	nt	nt	nt	12	nt	7	nt	nt
O=C(CN1C(=O)NC2(CCSC2)C1=O)N1CCN(c2ccc(F)cc2)CC1 (stereo not drawn)	-10	18*	nt	nt	16	5	-1	-4
O=C(CCSc1ccccc1)NCc1cccnc1	-8	11*	2	-21	6	1	-2	1

Assay outcomes deposited in PubChem by several laboratories.
